# Source: PubChem BioAssay (EPA / NIEHS)
# Several values for one entry are separate records, joined by “and”; a condition that tells them apart may be missing. Equal entries are not always repeated. Inconclusive results are not listed. Activity calls are given as the source filed them. Rule for the calls: active = hit-call score of the fitted dose curve at least 0.9, where 1 is the maximum; inconclusive = response in the unintended direction; inactive = score below 0.9.
# Experiments:
# [1] = target: Estrogen receptor beta (Homo sapiens) (UniProt Q92731); assay: ATG_hERb_XSP2: Attagene TRANS-FACTORIAL Multi-Species (XSP2) HepG2 Assay for human Estrogen Receptor (ERb) (AID 2283813);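 note: actives raise reporter mRNA above DMSO so AC50 reflects agonist induction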
# Method in brief: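 Transient TRANS reporter system in HepG2: after 24 h of chemical, RNA is reverse-transcribed, reporter cDNA amplified, FAM-labelled and sized by capillary electrophoresis. Induction of the human ERb-Gal4 reporter is measured relative to DMSO.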
# [2] = tested on: zebrafish Estrogen Receptor (ER2a), gene 317734; assay: ATG_zfER2a_XSP2: Attagene TRANS-FACTORIAL Multi-Species (XSP2) HepG2 Assay for zebrafish Estrogen Receptor (ER2a) (AID 2283818);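 note: hits raise reporter mRNA so AC50 reflects activation of zebrafish ER2a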
# Method in brief: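 Multiplexed trans-reporter readout: RT-PCR then capillary electrophoresis of reporter transcripts after 24 h compound treatment. Human HepG2 carries transfected zebrafish ER2a-Gal4 chimera; 3 nM 6-alpha-fluorotestosterone plus 1.5 nM norgestrel present. Induction scored against DMSO.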
# [3] = tested on: chicken Androgen Receptor (AR), gene 422165; assay: ATG_chAR_XSP2: Attagene TRANS-FACTORIAL Multi-Species (XSP2) HepG2 Assay for chicken Androgen Receptor (AR) (AID 2283819);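 note: hits raise reporter mRNA above DMSO so potency is for activation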
# Method in brief: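 Readout is reporter mRNA induction via RT-PCR/capillary electrophoresis after 24 h chemical exposure, positive direction relative to DMSO. Transiently transfected HepG2 express chimeric chicken AR–GAL4; AR stimulated by 3 nM 6-alpha-fluorotestosterone and 1.5 nM norgestrel.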
# [4] = tested on: zebrafish Androgen Receptor (AR), gene 100005148; assay: ATG_zfAR_XSP2: Attagene TRANS-FACTORIAL Multi-Species (XSP2) HepG2 Assay for zebrafish Androgen Receptor (AR) (AID 2283825);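 note: hits raise reporter mRNA above DMSO so AC50 reflects agonist-type gain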
# Method in brief: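 After 24 h compound exposure in medium with 3 nM 6-alpha-fluorotestosterone plus 1.5 nM norgestrel, HepG2 cells carrying zebrafish AR–GAL4 reporter constructs were assessed for reporter mRNA gain by RT-PCR and capillary electrophoresis.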
# Chain of Estrogen receptor beta (Homo sapiens) (Q92731 whole entry, looked up, the tested form may be a part): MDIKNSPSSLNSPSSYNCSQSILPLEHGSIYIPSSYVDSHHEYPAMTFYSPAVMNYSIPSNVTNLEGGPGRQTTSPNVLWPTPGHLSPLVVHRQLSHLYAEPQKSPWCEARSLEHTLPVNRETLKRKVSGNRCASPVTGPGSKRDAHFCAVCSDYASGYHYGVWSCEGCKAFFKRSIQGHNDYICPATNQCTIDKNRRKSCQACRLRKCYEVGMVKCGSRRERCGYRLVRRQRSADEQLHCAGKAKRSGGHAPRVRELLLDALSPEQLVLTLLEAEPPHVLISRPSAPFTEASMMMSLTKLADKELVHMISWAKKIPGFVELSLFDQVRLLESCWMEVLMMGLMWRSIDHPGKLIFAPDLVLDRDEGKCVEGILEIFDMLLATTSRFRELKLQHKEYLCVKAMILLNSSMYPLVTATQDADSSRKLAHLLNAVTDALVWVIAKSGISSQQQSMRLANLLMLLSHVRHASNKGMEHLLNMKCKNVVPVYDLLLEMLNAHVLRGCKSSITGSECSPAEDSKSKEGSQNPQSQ
structure (smiles),measurement,setting,value
C(=C(c1ccccc1)c1ccccc1)c1ccccc1,outcome,[1],inactive
c1ccc(B(c2ccccc2)c2ccccc2)cc1,AC50,[2],7.9 µM (active) and 9.53 µM (active)
same,outcome,[3],inactive
C#C[C@]1(O)CC[C@H]2[C@@H]3CCc4cc(OC)ccc4[C@H]3CC[C@@]21C,AC50,[2],0.272 nM (active) and 0.0819 nM (active)
O=C(OCCOCCOCCOC(=O)c1ccccc1)c1ccccc1,outcome,[3],inactive
same,outcome,[4],inactive
